{"source": "paper PMC9911399", "about": "“Two distinct binding modes provide the RNA-binding protein RbFox with extraordinary sequence specificity”", "binders": {"B1": {"name": "GAGCAAA (DNA:RNA)", "RNA": "GGGAGACCGGAAUUCAGAUUGUCCGAGCAAAUUAAAUCCCGUCGUAGCCACCA", "DNA 1": "CAATCTGAATTCCGGTCTCCC", "DNA 2": "TGGTGGCTACGACGGGATT"}, "B2": {"name": "CUUUGUC (DNA:RNA)", "RNA": "GGGAGACCGGAAUUCAGAUUGUCCCUUUGUCUUAAAUCCCGUCGUAGCCACCA", "DNA 1": "CAATCTGAATTCCGGTCTCCC", "DNA 2": "TGGTGGCTACGACGGGATT"}, "B3": {"name": "AUCCCAA (DNA:RNA)", "RNA": "B1 RNA with G25A, A26U, G27C, A29C", "DNA 1": "CAATCTGAATTCCGGTCTCCC", "DNA 2": "TGGTGGCTACGACGGGATT"}, "B4": {"name": "GGAUCCG (DNA:RNA)", "RNA": "B2 RNA with C25G, U26G, U27A, G29C, U30C, C31G", "DNA 1": "CAATCTGAATTCCGGTCTCCC", "DNA 2": "TGGTGGCTACGACGGGATT"}, "B5": {"name": "GGGAUCA (DNA:RNA)", "RNA": "B1 RNA with A26G, C28A, A29U, A30C", "DNA 1": "CAATCTGAATTCCGGTCTCCC", "DNA 2": "TGGTGGCTACGACGGGATT"}, "B6": {"name": "GGAAUCG (DNA:RNA)", "RNA": "B1 RNA with A26G, G27A, C28A, A29U, A30C, A31G", "DNA 1": "CAATCTGAATTCCGGTCTCCC", "DNA 2": "TGGTGGCTACGACGGGATT"}, "B7": {"name": "CGGAUCA (DNA:RNA)", "RNA": "B1 RNA with G25C, A26G, C28A, A29U, A30C", "DNA 1": "CAATCTGAATTCCGGTCTCCC", "DNA 2": "TGGTGGCTACGACGGGATT"}, "B8": {"name": "GGAUUCA (DNA:RNA)", "RNA": "B1 RNA with A26G, G27A, C28U, A29U, A30C", "DNA 1": "CAATCTGAATTCCGGTCTCCC", "DNA 2": "TGGTGGCTACGACGGGATT"}, "B9": {"name": "GGGAUCC (DNA:RNA)", "RNA": "B1 RNA with A26G, C28A, A29U, A30C, A31C", "DNA 1": "CAATCTGAATTCCGGTCTCCC", "DNA 2": "TGGTGGCTACGACGGGATT"}, "B10": {"name": "GGAUCGU (DNA:RNA)", "RNA": "B2 RNA with C25G, U26G, U27A, G29C, U30G, C31U", "DNA 1": "CAATCTGAATTCCGGTCTCCC", "DNA 2": "TGGTGGCTACGACGGGATT"}, "B11": {"name": "GGGAUCG (DNA:RNA)", "RNA": "B1 RNA with A26G, C28A, A29U, A30C, A31G", "DNA 1": "CAATCTGAATTCCGGTCTCCC", "DNA 2": "TGGTGGCTACGACGGGATT"}, "B12": {"name": "CGGAUCG (DNA:RNA)", "RNA": "B2 RNA with U26G, U27G, U28A, G29U, U30C, C31G", "DNA 1": "CAATCTGAATTCCGGTCTCCC", "DNA 2": "TGGTGGCTACGACGGGATT"}}, "note": "Where a chain is given by its changes, count along the chain named. Whole data set: some 16,000 sequences, median “ka relative to ugcaugu” near 0.0091, cut for the highest 2% near 0.032. For the sample, the highest values were picked, then their nearest neighbours and some sequences at random."}
{"target": "T1, RBFOX1 RRM (Homo sapiens, UniProt Q9NWB1 109-208)", "T1 sequence": "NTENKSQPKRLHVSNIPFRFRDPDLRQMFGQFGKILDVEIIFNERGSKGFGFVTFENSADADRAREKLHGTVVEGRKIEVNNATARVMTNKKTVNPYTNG", "experiment": "EMSA; HiTS-Eq, 1 nM pool, 10 min; buffer printed only for the single-RNA assays: 10 mM Tris pH 7.5, 150 mM NaCl, 3.4 mM EDTA, 0.001% NP-40, 30 C", "conditions": "tags: His6 N-terminal (pET28a); label: 5' 32P", "method_in_brief": "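Relative association constants, normalised to the cognate motif, were derived by comparing read counts of each RNA species with those of the control reaction. The RNA sequenced was the free fraction, separated by 8% native PAGE after a 10 min equilibration in 50 µL of 1 nM 5′-radiolabelled RNA (7 randomized nucleotides) with increasing concentrations of purified wild-type or mutant RbFox RRM.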"}
{"binder": "B1", "binding signal": "0.00616 KA relative to UGCAUGU"}
{"binder": "B2", "binding signal": "0.0202 KA relative to UGCAUGU"}
{"binder": "B3", "binding signal": "0.00187 KA relative to UGCAUGU"}
{"binder": "B4", "binding signal": "0.00934 KA relative to UGCAUGU"}
{"binder": "B5", "binding signal": "0.0351 KA relative to UGCAUGU"}
{"binder": "B6", "binding signal": "0.0216 KA relative to UGCAUGU"}
{"binder": "B7", "binding signal": "0.0199 KA relative to UGCAUGU"}
{"binder": "B8", "binding signal": "0.0122 KA relative to UGCAUGU"}
{"binder": "B9", "binding signal": "0.0157 KA relative to UGCAUGU"}
{"binder": "B10", "binding signal": "0.0112 KA relative to UGCAUGU"}
{"binder": "B11", "binding signal": "0.0449 KA relative to UGCAUGU"}
{"binder": "B12", "binding signal": "0.0358 KA relative to UGCAUGU"}
